# Values without a mark were called inactive. For some of these results: Measured potencies and affinities stand elsewhere. Activity calls are given as the source filed them. Unless noted, how the calls were made is not given here.
# Experiments:
# [1] = antimalarial activity against Dd2 strain (AID 2302;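 active means growth inhibition above 50% at the single 2 µM test dose, taken to imply half-maximal potency below 2 µM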;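 further: 0% = DMSO untreated growth and 100% = chloroquine plus artemisinin killed control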); details: P. falciparum Dd2 in RBCs, LDH growth readout, 72 h; at 2 µM; hits give high values
# [2] = HepG2 cytotoxicity, primary screen, cytotoxicity control for P. falciparum antimalarial project, cell-based, ATP luminescence (AID 2303;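 active means inhibition above 50%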;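 further: 0% = DMSO wells and 100% = digitonin-killed cells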); details: HepG2 viability, 24-48 h, at 10 µM, hits give high values
# [3] = target: L-lactate dehydrogenase (Plasmodium falciparum (isolate CDC / Honduras)) (UniProt Q27743); test: PfLDH activity inhibition – cell lysate, 3D7 strain, counter-screen for P. falciparum growth inhibition project (AID 2304);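 further: 0% = vehicle and 100% = reference inhibitor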; details: P. falciparum 3D7 crude extract, LDH APAD/NBT absorbance; at 2 µM; hits give high values
# Sequence of L-lactate dehydrogenase (Plasmodium falciparum (isolate CDC / Honduras)) (Q27743 whole entry, looked up): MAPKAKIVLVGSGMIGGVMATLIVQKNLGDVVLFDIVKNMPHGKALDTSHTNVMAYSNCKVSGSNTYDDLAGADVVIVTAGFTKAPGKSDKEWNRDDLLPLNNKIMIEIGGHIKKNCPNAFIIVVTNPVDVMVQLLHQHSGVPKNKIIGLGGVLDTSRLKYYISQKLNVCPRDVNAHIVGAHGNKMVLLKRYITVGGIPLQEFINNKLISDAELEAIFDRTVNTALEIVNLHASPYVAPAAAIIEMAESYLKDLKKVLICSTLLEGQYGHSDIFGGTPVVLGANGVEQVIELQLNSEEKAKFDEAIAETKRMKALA
# [4] = inhibition of 3D7 malaria parasite growth – strain 3D7 (AID 2306);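 further: 0% = DMSO wells and 100% = chloroquine plus artemisinin control wells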; details: P. falciparum 3D7 erythrocytic growth, LDH absorbance, 72 h; at 2 µM; hits give high values
# [5] = target: Calcium-dependent protein kinase 1 (Plasmodium falciparum (isolate 3D7)) (UniProt P62344); test: PfCDPK1 kinase inhibitors, biochemical, TCAMS library (AID 1159585; cut-off not given, nearly all actives have IC50 up to about 0.98 µM;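 further: inhibitors leave more ATP so luminescence rises with inhibition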); details: recombinant PfCDPK1, Kinase-Glo ATP depletion luminescence
# Sequence of Calcium-dependent protein kinase 1 (Plasmodium falciparum (isolate 3D7)) (P62344 whole entry, looked up): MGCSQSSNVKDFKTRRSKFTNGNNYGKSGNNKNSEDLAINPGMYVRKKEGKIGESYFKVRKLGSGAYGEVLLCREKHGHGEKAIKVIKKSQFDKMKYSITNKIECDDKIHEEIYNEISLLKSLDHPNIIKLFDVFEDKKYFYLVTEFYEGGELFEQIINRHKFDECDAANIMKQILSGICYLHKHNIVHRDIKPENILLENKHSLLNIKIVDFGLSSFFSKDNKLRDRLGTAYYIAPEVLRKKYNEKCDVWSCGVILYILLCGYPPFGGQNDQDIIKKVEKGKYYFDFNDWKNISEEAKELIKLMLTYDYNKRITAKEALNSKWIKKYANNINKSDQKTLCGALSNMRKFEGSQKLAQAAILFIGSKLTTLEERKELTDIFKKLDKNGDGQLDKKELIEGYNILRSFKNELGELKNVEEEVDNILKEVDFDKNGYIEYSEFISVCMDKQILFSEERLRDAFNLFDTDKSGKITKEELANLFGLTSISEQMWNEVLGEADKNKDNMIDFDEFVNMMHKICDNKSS
# [6] = target: Plasmodium falciparum protein kinase 6 (PK6, PF3D7_1337100) (UniProt Q8IDW1); test: PfPK6 kinase inhibitors, biochemical, TCAMS library (AID 1159586); details: recombinant PfPK6, Kinase-Glo ATP depletion luminescence
# Sequence of Plasmodium falciparum protein kinase 6 (PK6, PF3D7_1337100) (Q8IDW1 1-305): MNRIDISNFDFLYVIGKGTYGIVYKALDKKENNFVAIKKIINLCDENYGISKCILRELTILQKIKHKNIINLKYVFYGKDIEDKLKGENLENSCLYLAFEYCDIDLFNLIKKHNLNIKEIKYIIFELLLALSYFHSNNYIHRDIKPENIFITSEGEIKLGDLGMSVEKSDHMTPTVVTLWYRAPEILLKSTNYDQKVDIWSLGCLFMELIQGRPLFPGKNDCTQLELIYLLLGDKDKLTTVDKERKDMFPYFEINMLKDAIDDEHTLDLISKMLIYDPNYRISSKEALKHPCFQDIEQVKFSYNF
# [7] = target: Protein kinase 7 (PK7), Plasmodium falciparum 3D7 (PF3D7_0213400) (UniProt Q7YTF7); test: inhibition of Plasmodium PK7 catalytic activity – biochemical, TCAMS antimalarial set, Kinase-Glo luminescence (AID 1159587); details: recombinant PfPK7, Kinase-Glo ATP depletion luminescence
# Sequence of Protein kinase 7 (PK7), Plasmodium falciparum 3D7 (PF3D7_0213400) (Q7YTF7 1-343): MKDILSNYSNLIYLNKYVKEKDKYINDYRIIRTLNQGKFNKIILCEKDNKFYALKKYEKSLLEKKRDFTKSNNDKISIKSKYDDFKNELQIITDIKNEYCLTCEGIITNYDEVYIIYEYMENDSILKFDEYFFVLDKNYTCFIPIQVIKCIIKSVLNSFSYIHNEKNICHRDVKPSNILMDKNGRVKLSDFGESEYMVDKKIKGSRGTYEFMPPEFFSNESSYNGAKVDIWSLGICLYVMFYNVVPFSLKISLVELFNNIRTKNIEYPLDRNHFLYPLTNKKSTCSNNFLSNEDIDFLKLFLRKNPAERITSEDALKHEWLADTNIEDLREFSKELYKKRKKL
# [8] = target: Calcium-dependent protein kinase 4 (Plasmodium falciparum (isolate 3D7)) (UniProt Q8IBS5); test: PfCDPK4 kinase inhibitors, biochemical, TCAMS library (AID 1159588; cut-off not given, nearly all actives have IC50 up to about 0.91 µM); details: recombinant PfCDPK4, Kinase-Glo ATP depletion luminescence
# Sequence of Calcium-dependent protein kinase 4 (Plasmodium falciparum (isolate 3D7)) (Q8IBS5 whole entry, looked up): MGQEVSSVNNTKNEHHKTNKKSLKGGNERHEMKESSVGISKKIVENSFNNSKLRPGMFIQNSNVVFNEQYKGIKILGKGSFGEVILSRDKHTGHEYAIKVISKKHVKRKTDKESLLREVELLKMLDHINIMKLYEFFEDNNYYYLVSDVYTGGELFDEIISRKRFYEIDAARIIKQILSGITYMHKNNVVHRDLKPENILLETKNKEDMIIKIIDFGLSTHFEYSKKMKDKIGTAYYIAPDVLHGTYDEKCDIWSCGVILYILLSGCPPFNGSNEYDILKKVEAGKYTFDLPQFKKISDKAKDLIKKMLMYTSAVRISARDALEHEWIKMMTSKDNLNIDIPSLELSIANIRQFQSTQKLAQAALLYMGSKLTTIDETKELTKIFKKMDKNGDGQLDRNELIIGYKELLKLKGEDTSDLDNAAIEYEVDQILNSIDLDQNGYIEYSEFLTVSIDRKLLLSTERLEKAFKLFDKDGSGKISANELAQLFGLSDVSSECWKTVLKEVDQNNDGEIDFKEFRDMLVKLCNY
SMILES,growth inhibition [1],inhibition [2],inhibition [3] [%],growth inhibition [4],outcome [5],outcome [6],outcome [7],outcome [8]
CCN(CC)CCN(Cc1ccc(-c2ccc(C(F)(F)F)cc2)cc1)C(=O)Cn1c(CCc2cccc(F)c2F)nc(=O)c2cccnc21,89% (active),75% (active),2,101% (active),inactive,inactive,inactive,inactive
COc1ccc(CCNC(=O)c2cc3c(=O)n4cccc(C)c4nc3n(C)c2=N)cc1,99% (active),22%,4,99% (active),inactive,inactive,inactive,inactive
O=C(c1ccccc1)N1COCC(CCN2CCC(N3CCCC3)CC2)(c2ccc(Cl)c(Cl)c2)C1 (stereo not drawn),9%,18%,0,83% (active),inactive,inactive,inactive,inactive
COc1ccc(N2CCN(CCCCNC(=O)c3ccc(NC(=O)c4ccc(Cl)c(Cl)c4)cc3)CC2)c(OC)c1,98% (active),23%,4,101% (active),inactive,inactive,inactive,inactive
CCOC(=O)CCCOc1c(OC)cc(Cc2cnc(N)nc2N)cc1OC,7%,10%,8,96% (active),inactive,inactive,inactive,inactive
CCCOc1cc(OCCC)cc(-c2cc(=O)c3ccccc3[nH]2)c1,96% (active),33%,-2,99% (active),inactive,inactive,inactive,inactive
Fc1cc(Cl)ccc1Nc1ccnc2cc(-c3ccc(CN4CCCCC4)o3)ccc12,99% (active),16%,-1,100% (active),inactive,inactive,inactive,inactive
OC(CNCCCc1ccccc1)c1cc(OCc2ccccc2)cc(OCc2ccccc2)c1 (stereo not drawn),85% (active),8%,4,93% (active),inactive,inactive,inactive,inactive
NC1CCN(Cc2ccc(-c3ccc(-c4nc5ccccc5[nH]4)cc3)cc2)C1 (stereo not drawn),100% (active),34%,-5,101% (active),inactive,inactive,inactive,inactive
O=C(NC1CCC(CCN2Cc3cccc(C(F)(F)F)c3C2)CC1)c1cccc(-c2cccnc2)c1 (stereo not drawn),67% (active),26%,2,100% (active),inactive,inactive,inactive,inactive
COc1cc(F)c2ncc(Cl)c(CCN3CCC(NCc4ccc5c(c4)NC(=O)CS5)CC3)c2c1,85% (active),27%,-6,100% (active),inactive,inactive,inactive,inactive
CCOc1ccc(-c2nonc2NC(=O)c2ccccc2)cc1OCC,100% (active),6%,4,99% (active),inactive,inactive,inactive,inactive
COCc1ccccc1C(=O)NCCOc1cc(C)cc(C)c1,95% (active),26%,5,96% (active),inactive,inactive,inactive,inactive
COc1cccc(C23N=C(Nc4nc5ccccc5[nH]4)NC2(c2cccc(OC)c2)NC(Nc2nc4ccccc4[nH]2)=N3)c1 (stereo not drawn),99% (active),-9%,3,101% (active),inactive,inactive,inactive,inactive
O=C(Nc1cccc(CN2CCCN(CCc3ccccc3)CC2)c1)c1ccc(Cl)c(Cl)c1,15%,41%,-5,86% (active),inactive,inactive,inactive,inactive
COc1cc(NC(=O)c2sc(-c3ccc(Cl)cc3)cc2NC(=O)c2cccnc2)ccc1OCCN1CCCC1,77% (active),38%,-1,94% (active),inactive,inactive,inactive,inactive
O=[N+]([O-])c1nc(Br)n(Cc2ccc(Cl)cc2)n1,95% (active),-3%,-1,96% (active),inactive,inactive,inactive,inactive
COc1cc2c(cc1COc1ccccc1)CCN1Cc3cc(OC)c(OC)cc3CC21 (stereo not drawn),84% (active),-1%,2,99% (active),inactive,inactive,inactive,inactive
COc1ccc(Oc2ccc(-c3c(C)[nH]c(C)cc3=O)cc2)cc1,88% (active),-12%,-3,93% (active),inactive,inactive,inactive,inactive
NCC1CCCN1Cc1ccc(-c2ccc(-c3nc4ccccc4[nH]3)s2)cc1 (stereo not drawn),97% (active),17%,-6,98% (active),inactive,inactive,inactive,inactive
CC(C)(C)c1nn(-c2ccc(Cl)cc2)c2[nH]c(=O)c(CNCc3ccc4c(c3)OCO4)cc12,98% (active),15%,7,100% (active),inactive,inactive,inactive,inactive

SMILES,growth inhibition [1],inhibition [2],inhibition [3] [%],growth inhibition [4],outcome [5],outcome [6],outcome [7],outcome [8]
Cc1ccccc1C1CCN(c2ccc(NC(=O)c3ccc(Cl)nc3)cc2)CC1,82% (active),43%,-2,92% (active),inactive,inactive,inactive,inactive
Cc1nc(-c2ccc(C(F)(F)F)cn2)sc1C(=O)N1CCc2cc3nccc(N4CCN5CCC[C@H]5C4)c3cc21,72% (active),5%,0,100% (active),inactive,inactive,inactive,inactive
O=C(O)CCCN1CCCC(=C(c2ccccc2)c2ccccc2)C1,2%,-5%,0,82% (active),inactive,inactive,inactive,inactive
c1ccc(CCNCc2ccc(-c3ccc(CNC4CCN(Cc5ccccc5)CC4)cc3)nc2)cc1,99% (active),34%,-1,101% (active),inactive,inactive,inactive,inactive
CN(C)CCCn1c(C(=O)OC(c2ccccc2)c2ccccc2)cc2cc(OCc3ccccc3)ccc21,85% (active),12%,0,82% (active),inactive,inactive,inactive,inactive
COc1ccc(NC(=O)c2ccc3[nH]c(-c4ccc(Cl)cc4)cc3c2)cc1OCCN(C)C,78% (active),32%,2,100% (active),inactive,inactive,inactive,inactive
Cc1nc2nc(N)nc(N)c2c(C)c1Cc1ccc(C#N)cc1,4%,69% (active),1,96% (active),inactive,inactive,inactive,inactive
CC1CCC(NC(=O)c2nn(-c3ccc(Cl)cc3)c(=O)c3ccccc23)CC1 (stereo not drawn),67% (active),3%,-3,91% (active),inactive,inactive,inactive,inactive
COc1cc2nc(Nc3ccc(Oc4ccccc4)cc3)nc(Nc3ccc(Oc4ccccc4)cc3)c2cc1OC,45%,5%,6,95% (active),inactive,inactive,inactive,inactive
COc1cccc2cc(C(=O)N[C@@H](CC(C)C)C(=O)N[C@H](/C=N/N(C)C(=O)OC(C)(C)C)Cc3ccccc3)oc12,89% (active),5%,-3,99% (active),inactive,inactive,inactive,inactive
COc1ccc(C(=O)[C@H]2C[C@@H]2CN(C)CC(O)c2cc(C)c(OC)cc2C)cc1 (stereo partly drawn),77% (active),8%,-3,90% (active),inactive,inactive,inactive,inactive
N[C@@H](CCNC1CCN(c2cccc(C(F)(F)F)c2)CC1)Cc1ccc(F)c(F)c1,69% (active),100% (active),-1,101% (active),inactive,inactive,inactive,inactive
Cc1ccc(C2(C)CC(C)(C)N(C(=O)COc3ccc4ccccc4c3)c3ccccc32)cc1 (stereo not drawn),98% (active),0%,-2,100% (active),inactive,inactive,inactive,inactive
O=C1C2C(C(=O)N1c1ccccc1)[C@H]1S[C@@H]2c2c1ccc1ccccc21 (stereo partly drawn),7%,-5%,-1,96% (active),inactive,inactive,inactive,inactive
Cc1ccccc1NC(=S)NC1CCN(CCCCCNC(=O)/C=C/c2ccc(Cl)c(Cl)c2)CC1,7%,14%,2,99% (active),inactive,inactive,inactive,inactive
CNc1cc(-c2ccc3ccnc(N)c3c2)nc(N)n1,81% (active),23%,-2,100% (active),inactive,inactive,inactive,inactive
Cc1cccc2[nH]c(-c3cccc(-c4cccc(NC(=O)Nc5ccc(Cl)c(Cl)c5)c4)c3)nc12,96% (active),24%,1,101% (active),inactive,inactive,inactive,inactive
CCCCN=C(N)Nc1ccc(OCCCOc2ccc(NC(N)=NCCCC)cc2)cc1,97% (active),15%,4,96% (active),inactive,inactive,inactive,inactive
COc1ccc(Br)cc1/C=C/C(=O)Nc1ccc2c(c1)CCCN(C)C2,10%,8%,1,84% (active),inactive,inactive,inactive,inactive
O=C(/C=C/c1ccc(Cl)c(Cl)c1)NCCCCCN1CCC(NC(=O)Nc2ccc(F)c(F)c2)CC1,4%,24%,2,99% (active),inactive,inactive,inactive,inactive
